Eleven compounds from PubChem BioAssay (EPA / NIEHS) can be followed below.

Assay [1] deals with rat CYP2D1, Cyp2d1 (gene 266684) (UniProt P10633). Description: NVS_ADME_rCYP2D1: NovaScreen (NVS) CYP450-related Enzyme Activity (ADME) Assay for rat CYP2D1 (AID 2283122). How it is done: (§1) NVS_ADME_rCYP2D1 is a biochemical, single-readout assay that uses extracted gene-proteins in a cell-free assay. Measurements were taken 0.75 hour after chemical dosing in a 96-well plate.NVS_ADME_rCYP2D1 is one of one assay component(s) measured or calculated from the NVS_ADME_rCYP2D1 assay. It is designed to make measurements of enzyme activity, a form of enzyme reporter, as detected with fluorescence intensity signals by Fluorescence technology.Data from the assay component NVS_ADME_rCYP2D1 was analyzed into 1 assay endpoint. This assay endpoint, NVS_ADME_rCYP2D1, was analyzed in the positive analysis fitting direction relative to Acetonitrile as the negative control and baseline of activity. Using a type of enzyme reporter, loss-of-signal activity can be used to understand changes in the enzymatic activity as they relate to the gene Cyp2d1. Furthermore, this assay endpoint can be referred to as a primary readout, because this assay has produced multiple assay endpoints where this one serves a enzymatic activity function. To generalize the intended target to other relatable targets, this assay endpoint is annotated to the cyp intended target family, where the subfamily is xenobiotic metabolism.
Chain of rat CYP2D1, Cyp2d1 (gene 266684) (P10633 whole entry, looked up): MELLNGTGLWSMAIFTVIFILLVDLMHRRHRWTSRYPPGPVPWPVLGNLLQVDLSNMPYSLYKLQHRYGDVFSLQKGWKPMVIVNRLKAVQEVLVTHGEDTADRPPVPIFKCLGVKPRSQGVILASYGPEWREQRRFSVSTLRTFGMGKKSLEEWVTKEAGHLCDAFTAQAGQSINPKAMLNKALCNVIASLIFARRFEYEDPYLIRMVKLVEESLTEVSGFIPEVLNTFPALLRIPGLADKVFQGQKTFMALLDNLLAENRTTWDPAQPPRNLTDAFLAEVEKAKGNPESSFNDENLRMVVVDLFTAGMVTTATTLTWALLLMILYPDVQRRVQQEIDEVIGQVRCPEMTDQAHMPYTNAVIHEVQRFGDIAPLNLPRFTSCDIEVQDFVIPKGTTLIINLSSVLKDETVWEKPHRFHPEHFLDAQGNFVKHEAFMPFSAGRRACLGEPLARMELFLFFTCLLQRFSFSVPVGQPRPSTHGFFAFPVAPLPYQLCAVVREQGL
(§2) Binding assays used specific radioligands (tritiated, iodinated) with non-radioactive competitive displacement ligands in agonist or antagonist protocols (as indicated) and various reference compounds and inhibitors to titrate specific binding to receptors and transporters. Most enzyme assays (CYPs, kinases, phosphatases, proteases, HDACs) used recombinant protein and specific substrates (fluorescence mostly, some colorimetric and radioactive) and inhibitors, followed by a biochemical separation of substrate and product. All assays for the biochemical HTS were initially run in duplicate at a single concentration (10 uM for CYP450 assays and 25 uM for all others). Assay-chemical combinations meeting a pre-defined threshold (e.g., 30% inhibition and other criteria defined below) were then run in singleton concentration-response format with maximum concentration of 20 uM for CYPs and 50 uM for all others. Each assay was run with positive and negative controls, and concurrent controls on every plate. The follow-up (secondary) screen tested active chemical-pairs in concentration series, as well as a few additional assays not tested in the primary screen, some selected negative inactives, and several cases re-run in the concentration series for confirmatory purposes.

In assay [2] the target is rat CYP2A1, Cyp2a1 (gene 24894) (UniProt P11711). Description: NVS_ADME_rCYP2A1: NovaScreen (NVS) CYP450-related Enzyme Activity (ADME) Assay for rat CYP2A1 (AID 2283114; active = hit-call score of the fitted dose curve at least 0.9, where 1 is the maximum; inactive = score below 0.9). Here is the method:
as §1, with “NVS_ADME_rCYP2A1” for “NVS_ADME_rCYP2D1”, “plate.NVS_ADME_rCYP2A1” for “plate.NVS_ADME_rCYP2D1”, “NVS_ADME_rCYP2A1,” for “NVS_ADME_rCYP2D1,”, “Cyp2a1.” for “Cyp2d1.”
as §2

Assay [3] deals with rat CYP2A2, Cyp2a2 (gene 24895) (UniProt P15149). Description: NVS_ADME_rCYP2A2: NovaScreen (NVS) CYP450-related Enzyme Activity (ADME) Assay for rat CYP2A2 (AID 2283116). The gist of the method: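 Cell-free recombinant rat CYP2A2 activity with fluorogenic substrate, fluorescence read 0.2 h after dosing. Chemicals screened at 10 uM in duplicate, hits then run in concentration-response up to 20 uM; signal loss versus acetonitrile baseline.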
Chain of rat CYP2A2, Cyp2a2 (gene 24895) (P15149 whole entry, looked up): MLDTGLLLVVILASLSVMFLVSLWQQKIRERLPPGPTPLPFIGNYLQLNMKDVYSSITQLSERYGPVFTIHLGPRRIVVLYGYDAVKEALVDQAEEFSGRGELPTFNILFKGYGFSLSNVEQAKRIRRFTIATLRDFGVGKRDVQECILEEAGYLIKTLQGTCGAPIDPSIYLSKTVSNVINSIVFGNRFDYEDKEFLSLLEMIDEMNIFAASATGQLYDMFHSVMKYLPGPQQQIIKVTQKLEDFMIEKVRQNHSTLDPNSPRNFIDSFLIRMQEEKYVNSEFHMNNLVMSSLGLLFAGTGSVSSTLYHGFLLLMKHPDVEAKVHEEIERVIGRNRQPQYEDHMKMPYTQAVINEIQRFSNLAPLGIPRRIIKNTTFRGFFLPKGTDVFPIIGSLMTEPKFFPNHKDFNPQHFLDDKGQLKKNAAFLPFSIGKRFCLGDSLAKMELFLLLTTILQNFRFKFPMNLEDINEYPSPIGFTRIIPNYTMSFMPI

Assay [4] deals with rat CYP2C11, Cyp2c11 (gene 29277) (UniProt P08683). Description: NVS_ADME_rCYP2C11: NovaScreen (NVS) CYP450-related Enzyme Activity (ADME) Assay for rat CYP2C11 (AID 2283118). The gist of the method:
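Cell-free recombinant rat enzyme with fluorescent substrate; readout 0.33 h after dosing, loss of signal versus acetonitrile control. Initial duplicate single-point at 10 uM; actives rerun in concentration series.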

The target of assay [5] is rat CYP2C12, Cyp2c12 (gene 25011) (UniProt P11510). Kind of assay: NVS_ADME_rCYP2C12: NovaScreen (NVS) CYP450-related Enzyme Activity (ADME) Assay for rat CYP2C12 (AID 2283119). How it is done: as §1, with “NVS_ADME_rCYP2C12” for “NVS_ADME_rCYP2D1”, “0.5” for “0.75”, “plate.NVS_ADME_rCYP2C12” for “plate.NVS_ADME_rCYP2D1”, “NVS_ADME_rCYP2C12,” for “NVS_ADME_rCYP2D1,”, “Cyp2c12.” for “Cyp2d1.”
Chain of rat CYP2C12, Cyp2c12 (gene 25011) (P11510 whole entry, looked up): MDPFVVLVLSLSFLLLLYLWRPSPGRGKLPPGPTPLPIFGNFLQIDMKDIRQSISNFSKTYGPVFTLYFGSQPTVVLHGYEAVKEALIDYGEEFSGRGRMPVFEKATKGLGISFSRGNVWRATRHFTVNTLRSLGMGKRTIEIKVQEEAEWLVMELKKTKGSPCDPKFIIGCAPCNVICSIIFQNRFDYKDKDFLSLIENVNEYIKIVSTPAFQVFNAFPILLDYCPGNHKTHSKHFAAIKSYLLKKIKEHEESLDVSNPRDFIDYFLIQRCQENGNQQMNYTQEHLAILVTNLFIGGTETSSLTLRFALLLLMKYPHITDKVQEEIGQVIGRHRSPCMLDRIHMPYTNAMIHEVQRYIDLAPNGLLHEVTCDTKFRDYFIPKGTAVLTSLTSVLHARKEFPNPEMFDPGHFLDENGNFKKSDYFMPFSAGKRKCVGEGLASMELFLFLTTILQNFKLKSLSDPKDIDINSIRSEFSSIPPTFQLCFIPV
as §2, with “Assay-chemical combinations meeting a pre-defined threshold (e.g., 30% inhibition and other criteria defined below) were then run in singleton concentration-response format with maximum concentration of 20 uM for CYPs and 50 uM for all others.” left out

A further assay has as its system rat CYP2C6, gene 293989. Description: NVS_ADME_rCYP2C6: NovaScreen (NVS) CYP450-related Enzyme Activity (ADME) Assay for rat CYP2C6 (AID 2283120). The gist of the method: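 Cell-free recombinant rat CYP2C6 with fluorogenic substrate, read by fluorescence 1 h after dosing; acetonitrile as negative control. Primary screen at 10 uM in duplicate, actives then in concentration-response up to 20 uM.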

The target in assay [6] is rat CYP2C13, Cyp2c13 (gene 171521) (UniProt P20814). Description: NVS_ADME_rCYP2C13: NovaScreen (NVS) CYP450-related Enzyme Activity (ADME) Assay for rat CYP2C13 (AID 2283121). Here is the method: as §1, with “NVS_ADME_rCYP2C13” for “NVS_ADME_rCYP2D1”, “plate.NVS_ADME_rCYP2C13” for “plate.NVS_ADME_rCYP2D1”, “NVS_ADME_rCYP2C13,” for “NVS_ADME_rCYP2D1,”, “Cyp2c13.” for “Cyp2d1.”
Chain of rat CYP2C13, Cyp2c13 (gene 171521) (P20814 whole entry, looked up): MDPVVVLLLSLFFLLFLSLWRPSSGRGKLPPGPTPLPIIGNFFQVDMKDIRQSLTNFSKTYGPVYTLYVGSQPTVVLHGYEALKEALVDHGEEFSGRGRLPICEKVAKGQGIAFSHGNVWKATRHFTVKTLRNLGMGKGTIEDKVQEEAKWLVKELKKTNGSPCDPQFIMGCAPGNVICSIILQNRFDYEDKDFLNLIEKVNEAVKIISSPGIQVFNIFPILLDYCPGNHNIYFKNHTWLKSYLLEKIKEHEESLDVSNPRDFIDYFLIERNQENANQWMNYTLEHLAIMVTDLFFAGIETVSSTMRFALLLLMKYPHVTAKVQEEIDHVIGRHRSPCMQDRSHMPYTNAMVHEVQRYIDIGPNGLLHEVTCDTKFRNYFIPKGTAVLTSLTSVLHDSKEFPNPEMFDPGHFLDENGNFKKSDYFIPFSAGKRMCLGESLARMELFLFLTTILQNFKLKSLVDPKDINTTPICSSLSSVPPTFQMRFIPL
as §2, with “Assay-chemical combinations meeting a pre-defined threshold (e.g., 30% inhibition and other criteria defined below) were then run in singleton concentration-response format with maximum concentration of 20 uM for CYPs and 50 uM for all others.” left out

Assay [7] addresses rat CYP2D2, Cyp2d26 (gene 25053) (UniProt P10634). Kind of assay: NVS_ADME_rCYP2D2: NovaScreen (NVS) CYP450-related Enzyme Activity (ADME) Assay for rat CYP2D2 (AID 2283124). The gist of the method:
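Recombinant rat CYP2D2 in a cell-free fluorogenic activity assay, fluorescence read 0.75 h after dosing. Primary screen in duplicate at 10 uM; actives re-run singly in concentration-response to 20 uM, relative to acetonitrile.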

Another assay relates to rat CYP3A1, gene 25642. Kind of assay: NVS_ADME_rCYP3A1: NovaScreen (NVS) CYP450-related Enzyme Activity (ADME) Assay for rat CYP3A1 (AID 2283126). The method in brief:
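Cell-free recombinant CYP assay with fluorescent substrate, read 0.5 h after dosing. Screened at 10 uM in duplicate, hits at up to 20 uM in concentration-response; loss of signal versus acetonitrile baseline.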

The target of assay [8] is rat CYP1A2, Cyp1a2 (gene 24297) (UniProt P04799). Description: NVS_ADME_rCYP1A2: NovaScreen (NVS) CYP450-related Enzyme Activity (ADME) Assay for rat CYP1A2 (AID 2283115). Here is the method: as §1, with “NVS_ADME_rCYP1A2” for “NVS_ADME_rCYP2D1”, “1” for “0.75”, “plate.NVS_ADME_rCYP1A2” for “plate.NVS_ADME_rCYP2D1”, “NVS_ADME_rCYP1A2,” for “NVS_ADME_rCYP2D1,”, “Cyp1a2.” for “Cyp2d1.”
Chain of rat CYP1A2, Cyp1a2 (gene 24297) (P04799 whole entry, looked up): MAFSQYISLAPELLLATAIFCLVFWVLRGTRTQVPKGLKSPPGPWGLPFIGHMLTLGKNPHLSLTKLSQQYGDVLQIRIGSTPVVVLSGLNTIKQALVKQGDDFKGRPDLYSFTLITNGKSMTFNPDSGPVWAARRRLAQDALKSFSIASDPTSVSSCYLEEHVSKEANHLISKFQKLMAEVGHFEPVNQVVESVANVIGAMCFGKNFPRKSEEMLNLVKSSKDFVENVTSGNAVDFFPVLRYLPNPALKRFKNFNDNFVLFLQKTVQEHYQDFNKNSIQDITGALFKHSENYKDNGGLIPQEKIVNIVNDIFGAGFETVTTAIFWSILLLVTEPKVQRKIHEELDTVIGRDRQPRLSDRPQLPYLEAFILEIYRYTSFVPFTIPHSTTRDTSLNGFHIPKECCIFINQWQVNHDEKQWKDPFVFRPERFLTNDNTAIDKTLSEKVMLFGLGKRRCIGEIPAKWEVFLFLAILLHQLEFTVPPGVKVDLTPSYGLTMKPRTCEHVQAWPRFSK
as §2, with “Assay-chemical combinations meeting a pre-defined threshold (e.g., 30% inhibition and other criteria defined below) were then run in singleton concentration-response format with maximum concentration of 20 uM for CYPs and 50 uM for all others.” left out

Molecules are shown by their SMILES. Results filed as inconclusive are left out. Activity calls are given as the source filed them. Rule for the calls, unless noted: active = hit-call score of the fitted dose curve at least 0.9, where 1 is the maximum; inconclusive = response in the unintended direction; inactive = score below 0.9.

Chain of rat CYP2A1, Cyp2a1 (gene 24894) (P11711 whole entry, looked up): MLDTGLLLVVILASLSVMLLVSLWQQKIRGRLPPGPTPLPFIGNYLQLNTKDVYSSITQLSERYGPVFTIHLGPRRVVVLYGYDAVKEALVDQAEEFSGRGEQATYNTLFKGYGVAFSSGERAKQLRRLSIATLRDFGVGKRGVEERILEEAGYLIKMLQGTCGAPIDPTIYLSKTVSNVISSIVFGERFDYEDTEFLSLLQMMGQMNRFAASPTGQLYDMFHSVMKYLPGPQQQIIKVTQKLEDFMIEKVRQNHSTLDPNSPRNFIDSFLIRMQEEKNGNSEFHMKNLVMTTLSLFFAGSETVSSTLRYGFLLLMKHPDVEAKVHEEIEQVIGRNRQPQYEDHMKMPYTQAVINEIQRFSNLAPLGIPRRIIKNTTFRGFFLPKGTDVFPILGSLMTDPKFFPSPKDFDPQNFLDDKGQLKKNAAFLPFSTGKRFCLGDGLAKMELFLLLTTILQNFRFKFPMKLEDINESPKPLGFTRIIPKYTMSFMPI
Chain of rat CYP2C11, Cyp2c11 (gene 29277) (P08683 whole entry, looked up): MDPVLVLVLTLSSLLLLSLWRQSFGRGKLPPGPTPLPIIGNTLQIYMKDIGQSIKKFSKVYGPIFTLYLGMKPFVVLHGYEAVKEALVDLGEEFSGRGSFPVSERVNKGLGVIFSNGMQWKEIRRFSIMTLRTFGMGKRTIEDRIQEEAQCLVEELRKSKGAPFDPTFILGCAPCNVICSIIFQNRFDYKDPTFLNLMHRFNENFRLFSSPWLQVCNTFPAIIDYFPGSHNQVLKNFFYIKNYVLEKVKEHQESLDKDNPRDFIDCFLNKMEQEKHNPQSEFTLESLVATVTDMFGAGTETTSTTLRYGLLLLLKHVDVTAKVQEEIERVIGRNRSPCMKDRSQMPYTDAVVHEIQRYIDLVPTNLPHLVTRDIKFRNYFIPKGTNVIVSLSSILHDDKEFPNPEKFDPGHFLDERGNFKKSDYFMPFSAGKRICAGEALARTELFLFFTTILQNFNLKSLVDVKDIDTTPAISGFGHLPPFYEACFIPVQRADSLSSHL
Chain of rat CYP2D2, Cyp2d26 (gene 25053) (P10634 whole entry, looked up): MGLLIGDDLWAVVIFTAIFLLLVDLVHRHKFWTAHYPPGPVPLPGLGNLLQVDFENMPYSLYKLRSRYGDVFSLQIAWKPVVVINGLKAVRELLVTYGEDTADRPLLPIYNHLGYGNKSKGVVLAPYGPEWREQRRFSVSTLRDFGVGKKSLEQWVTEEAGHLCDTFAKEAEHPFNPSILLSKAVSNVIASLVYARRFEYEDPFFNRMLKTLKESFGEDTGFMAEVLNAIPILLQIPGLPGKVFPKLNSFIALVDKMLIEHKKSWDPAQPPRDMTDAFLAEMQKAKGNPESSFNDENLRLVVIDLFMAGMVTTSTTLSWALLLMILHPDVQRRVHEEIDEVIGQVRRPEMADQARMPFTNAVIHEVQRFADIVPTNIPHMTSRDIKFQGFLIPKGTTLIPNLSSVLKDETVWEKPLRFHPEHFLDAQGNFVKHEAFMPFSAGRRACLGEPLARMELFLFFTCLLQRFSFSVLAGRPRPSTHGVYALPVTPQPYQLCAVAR

What is called AC50 is the concentration giving half of the maximal activity seen. Regarding `CC(C)=CC1C(C(=O)OCc2coc(Cc3ccccc3)c2)C1(C)C` (stereo not drawn), the AC50 in assay [1] was 5.37 µM (active).

With `CCCCC(O)(Cn1cncn1)c1ccc(Cl)cc1Cl` (stereo not drawn), the AC50 in assay [2] is 1.3 µM (active); in assay [3] it was 0.0126 µM (active); in assay [4], 1.85 µM (active); in assay [5] it was 1.58 µM (active); in the assay on rat CYP2C6, gene 293989, 3.59 µM (active); in [6], 0.655 µM (active). Moreover, the AC50 in [1] is 0.951 µM (active); in assay [7], 4.09 µM (active); in the assay with rat CYP3A1, gene 25642 it was 0.995 µM (active).

Regarding `Cn1c(-c2ccccc2)cc(-c2ccccc2)[n+]1C`, in assay [7], the half-maximal activity concentration (AC50) is 5.35 µM (active).

In the case of `CCOP(=O)(OCC)Oc1nc(Cl)c(Cl)cc1Cl`, the result in assay [8] was inactive. The AC50 in the assay on rat CYP3A1, gene 25642 was 7.93 µM (active).

As for `CC(C)Oc1cccc(NC(=O)c2ccccc2C(F)(F)F)c1`, the compound was classed as inactive in [2].

On to `CCCCC(C#N)(Cn1cncn1)c1ccc(Cl)cc1` (stereo not drawn), for which the AC50 was 0.563 µM (active) in [2]; 0.238 µM (active) in assay [3]; 2.39 µM (active) in [4]; 4.51 µM (active) in assay [5]; 4.37 µM (active) in assay [6]; 8.64 µM (active) in assay [1]. The concentration at half-maximal activity (AC50) in assay [7] was 6.44 µM (active); with rat CYP3A1, gene 25642, 3.82 µM (active).

For the compound `CC(C)N1C(=O)N(c2ccccc2)CSC1=NC(C)(C)C`, the concentration at half-maximal activity (AC50) is 3.97 µM (active) in assay [4] and 5.84 µM (active) in the assay with rat CYP3A1, gene 25642.

On to `CCCCOCN(C(=O)CCl)c1c(CC)cccc1CC`, for which the AC50 in the assay on rat CYP2C6, gene 293989 is 3.34 µM (active); in assay [6], 10 µM (active); in assay [7] it was 3.35 µM (active); with rat CYP3A1, gene 25642 it was 10 µM (active).

For the compound `C=CCOC(=O)C(C)(C)OC(=O)c1cc(-n2c(=O)cc(C(F)(F)F)n(C)c2=O)ccc1Cl`, the outcome in assay [5] was inactive. The AC50 in the assay with rat CYP3A1, gene 25642 was 0.595 µM (active).

On to `COc1ccc(-c2ccccc2)cc1NNC(=O)OC(C)C`, for which the outcome in [4] was inactive. The AC50 in [6] was 1.17 µM (active); with rat CYP3A1, gene 25642 it was 2.96 µM (active).

For the compound `CCN(CC)C(=O)C(C)Oc1cccc2ccccc12` (stereo not drawn), the AC50 in assay [3] is 5.89 µM (active); in assay [4] it was 0.951 µM (active); in the assay on rat CYP2C6, gene 293989 it was 4.21 µM (active); in assay [7], 6.02 µM (active); in the assay on rat CYP3A1, gene 25642, 4.43 µM (active).
